High-throughput results as filed in PubChem.
CHOP inh – inhibitors of CHOP promoter induction, primary screen, cell-based, unfolded protein response, luciferase reporter | CHO-K1 CHOP-promoter luciferase, tunicamycin-induced, 15-18 h | inhibition, % at 10 µM | 220,000 tested, 3.8% active | AID 2732, 2010;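 active means compounds that reduced the stress-induced luciferase reporter signal by more than about 70% of percent inhibition, limit read from the data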;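 further: 0% = tunicamycin plus vehicle and 100% = wells without tunicamycin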
L major viab – Leishmania major promastigote growth inhibition, primary screen. 200,000 tested, 9% active. Leishmania major promastigotes, resazurin fluorescence viability. AID 1063, 2008. inhibition, % at 10 µM; in the data active means inhibition above about 50%;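 further: promastigotes grown with compound for 44 hours at 28 °C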
Arbovirus anti – antivirals against arbovirus infection, primary screen, cell-based, full library, 10K replicate subset. 200,000 tested, 0.37% active. arbovirus infection cell-based antiviral screen. inhibition, % at 10 µM. AID 1251, 2008; in the data active means inhibition above about 30%
WT yeast gro inh – growth inhibition of WT strain, primary screen, mitochondrial fusion inhibitor project, WT and mutant strains, chemical genetic; AID 1362, 2008; 190,000 tested, 2.1% active; mitochondrial fusion phenotypic screen; inhibition, % at 10 µM; in the data active means inhibition above about 58%; tested in S. cerevisiae
Numbers without * were called inactive. In the library only some 12% were active in any assay of this set; here they are far more common.

CCOC(=O)/C(C#N)=C\c1cc(OC)c(OC)cc1[N+](=O)[O-] was read as CHOP inh 5, L major viab -3, Arbovirus anti -8 and WT yeast gro inh -3.
Screening CC(C)(C)c1ccc(C(=O)OCCNC(=O)c2c(Cl)nc3ccccn23)cc1 returned CHOP inh 49, L major viab 76*, Arbovirus anti -8 and WT yeast gro inh 35.
CC1CCCC(=C\c2ccccc2)/C1=N/O (stereo not given) was read as CHOP inh -8, L major viab -2, Arbovirus anti 2 and WT yeast gro inh -22.
For COc1ccc(Nc2nc(-c3ccccc3)c(C(=O)Nc3cccnc3)s2)cc1 the results were CHOP inh 34, L major viab 5, Arbovirus anti -4 and WT yeast gro inh 1.
`CCCN1CCN(c2ncnc3scc(C4COc5ccccc5O4)c23)CC1` (stereo not given) gave CHOP inh 32, L major viab 19, Arbovirus anti 1 and WT yeast gro inh 58*.
COCCn1c(-c2ccc(OC)cc2)nc2ccccc21 was read as CHOP inh 14, L major viab 56*, Arbovirus anti 2 and WT yeast gro inh 6.
Cc1oc(-c2ccc(Cl)cc2)cc1C(=O)/C(C#N)=C/Nc1ccccc1 was read as CHOP inh -22.
For COc1ccc(CC(=O)NCc2nc(-c3ccccc3)no2)cc1 the results were CHOP inh 8, L major viab -7, Arbovirus anti 2 and WT yeast gro inh -1.
O=C(NN1C(=O)c2ccc(-c3ccc4c(c3)C(=O)N(NC(=O)c3cccnc3)C4=O)cc2C1=O)c1cccnc1 was read as CHOP inh -12, L major viab -5, Arbovirus anti 16 and WT yeast gro inh 8.
`CCOC(=O)c1ccccc1NC(=O)C1COc2ccccc2O1` (stereo not given) gave CHOP inh 74*, L major viab 6, Arbovirus anti 2 and WT yeast gro inh 23.
CCOC(=O)CNC(=O)CSc1nnc(SCC(=O)NCC(=O)OCC)s1 was read as CHOP inh 8, L major viab -7, Arbovirus anti 11 and WT yeast gro inh -14.
COc1ccccc1C(=O)n1nc(-c2ccccc2)nc1NCc1ccco1 was read as CHOP inh 26, L major viab 9, Arbovirus anti 0 and WT yeast gro inh 83*.
Screening COc1ccc(Nc2cc(C(=O)NCCCN3CCN(C)CC3)c3ccccc3n2)c(OC)c1 returned CHOP inh 29, L major viab 1, Arbovirus anti 2 and WT yeast gro inh -8.
Screening O=C(CNC(=O)c1cccc(OC(F)F)c1)OCc1cc(=O)n2cc(Br)ccc2n1 returned CHOP inh 14, L major viab -4, Arbovirus anti -2 and WT yeast gro inh -7.
O=C1C(Cl)=C(N2CCN(Cc3ccccc3)CC2)C(=O)N1Cc1ccccc1 was read as CHOP inh 46, L major viab 92*, Arbovirus anti 5 and WT yeast gro inh 32.
`COc1cccc2cc(C(=O)N3CCc4ccccc43)c(=O)oc12` gave CHOP inh 17, L major viab -6, Arbovirus anti 0 and WT yeast gro inh 83*.
For CC1(C)CC(=O)C2=C(C1)C(c1cn(-c3ccccc3)nc1-c1ccccc1)C(C#N)=C(N)O2 (stereo not given) the results were CHOP inh 17, L major viab 79*, Arbovirus anti -7 and WT yeast gro inh -9.
`Cc1cc(-c2ccc(/C=N/n3cnnc3)o2)ccc1Cl` gave CHOP inh 44, L major viab 65*, Arbovirus anti 8 and WT yeast gro inh 10.
CCCCN(CCCC)CCNC(=O)CNC(=O)c1cccs1 was read as CHOP inh 45, L major viab -2, Arbovirus anti 3 and WT yeast gro inh 5.
Screening CCOC(=O)c1c(NC(=O)C(=O)N/N=C/c2ccccc2O)sc2c1CCCCC2 returned CHOP inh 55, L major viab 99*, Arbovirus anti -31 and WT yeast gro inh -2.
Screening COc1ccc(N(C(=O)c2ccccc2OC(C)=O)C(C)C2CC2)cc1 (stereo not given) returned CHOP inh 27, L major viab 100*, Arbovirus anti 1 and WT yeast gro inh -1.
For C=CCSc1nc(C)cc(C(=O)OCC)c1C#N the results were CHOP inh 50.
Screening CCCN(CCC)S(=O)(=O)c1ccc(C(=O)N2CCCc3ccccc32)cc1 returned CHOP inh 33, L major viab 64*, Arbovirus anti -6 and WT yeast gro inh 5.
Cc1cccc2c1-c1sc(C(=O)Nc3nccs3)cc1CO2 was read as CHOP inh 54, L major viab 24, Arbovirus anti 82* and WT yeast gro inh 0.
`O=C(CCCN1C(=O)/C(=C/c2cccc(Br)c2)SC1=S)Nc1cccnc1` gave CHOP inh 29, L major viab 40, Arbovirus anti 17 and WT yeast gro inh 15.
`CC1=C(C(N)=O)C(c2cccnc2)n2nc(-c3cccc(Cl)c3)nc2N1` (stereo not given) gave CHOP inh 15, L major viab 67*, Arbovirus anti 5 and WT yeast gro inh 1.
`Cc1ccc(SCC(=O)N2N=CCC2c2ccccc2)cc1` (stereo not given) gave CHOP inh -1, L major viab 84*, Arbovirus anti 0 and WT yeast gro inh 29.
`COCCNC(=O)c1cc2c(-c3ccc(Cl)cc3)nn(C)c2s1` gave CHOP inh 31, L major viab 1, Arbovirus anti -13 and WT yeast gro inh 13.
For O=S(=O)(c1ccc2ccccc2c1)N1CCN(C2CCN(Cc3ccccc3)CC2)CC1 the results were CHOP inh 54, L major viab 97*, Arbovirus anti 2 and WT yeast gro inh 22.
Screening CCNC(=S)NNC(=O)c1cc(-c2ccc(OC)cc2)nc2ccccc12 returned CHOP inh 9, L major viab 2, Arbovirus anti -1 and WT yeast gro inh 68*.
COC(=O)C1=C(C(=O)OC)C(c2cc(Br)ccc2O)c2sc(=O)[nH]c2S1 (stereo not given) was read as CHOP inh 7, L major viab 65*, Arbovirus anti 0 and WT yeast gro inh 19.
`CCC(C)NC(=O)c1cccc(OCc2c(C)noc2C)c1` (stereo not given) gave CHOP inh 1, L major viab 0, Arbovirus anti 1 and WT yeast gro inh 3.
`CC1CC(C)CN(c2nc(NCc3ccco3)nc(N)c2[N+](=O)[O-])C1` (stereo not given) gave CHOP inh 59, L major viab 15, Arbovirus anti 33* and WT yeast gro inh 25.
For CC(C)NS(=O)(=O)c1ccc(NC(=O)C2CC3C=CC2C3)cc1 (stereo not given) the results were CHOP inh 31, L major viab -4, Arbovirus anti 7 and WT yeast gro inh 75*.
For Cc1ccc(NC(=O)C(Nc2cccc(C)c2)c2ccccc2)cc1 (stereo not given) the results were CHOP inh 4, L major viab 59*, Arbovirus anti -6 and WT yeast gro inh 70*.
O=CNC1CCCc2c1[nH]c1ccc(Cl)cc21 (stereo not given) was read as CHOP inh 23, L major viab -11, Arbovirus anti 5 and WT yeast gro inh -4.
CCc1c(O)cc(=O)n(-c2ccccc2)c1-c1ccccc1 was read as CHOP inh 18, L major viab 3, Arbovirus anti 9 and WT yeast gro inh -6.
